# HDAC3 inhib: HDAC3 deacetylase inhibitors, primary screen, biochemical, fluorescence, cell-free homogeneous; AID 2718, 2010; Histone deacetylase 3 (Homo sapiens), O15379; 0.15% of 320,000 active; recombinant HDAC3, fluorogenic peptide/trypsin coupled; inhibition, % at 8.3 µM; in the data active means inhibition above about 26%, passing the limit was not always enough
# PKA-R1A activ: activators of PKA-R1A holoenzyme, primary screen, biochemical, fluorescence polarization, Cy5-IP20, bovine R1A, mouse PKAc; PKA-R1A dissociation; scaled: DMSO 0%, 113 µM cGMP 100%; activation, % at 11.4 µM; 0.083% of 340,000 active;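 active means percent activation above the mean of all tested compounds plus 3 SD, cut at about 19% in these data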;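 further: higher means more PKAc released from R1A so a rise in polarization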
# PKA-R2B act: activators of PKA-R2B holoenzyme, primary screen, biochemical, fluorescence polarization, Cy5-IP20, human; cAMP-dependent protein kinase catalytic subunit beta (Homo sapiens) + cAMP-dependent …; 0.079% of 340,000 active; PKA-R2B holoenzyme dissociation; R2B truncated from residue 108, S112A mutant; 0% DMSO only, 100% 113 µM cGMP; activation, % at 11.4 µM;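 active means activation above a cutoff set at the mean over all compounds plus 3 SD, cut at about 18% in these data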;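 further: higher means more holoenzyme dissociation and a rise in polarization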
# Target sequence (P31323 whole entry, looked up, other chains not shown, the tested form may be a part): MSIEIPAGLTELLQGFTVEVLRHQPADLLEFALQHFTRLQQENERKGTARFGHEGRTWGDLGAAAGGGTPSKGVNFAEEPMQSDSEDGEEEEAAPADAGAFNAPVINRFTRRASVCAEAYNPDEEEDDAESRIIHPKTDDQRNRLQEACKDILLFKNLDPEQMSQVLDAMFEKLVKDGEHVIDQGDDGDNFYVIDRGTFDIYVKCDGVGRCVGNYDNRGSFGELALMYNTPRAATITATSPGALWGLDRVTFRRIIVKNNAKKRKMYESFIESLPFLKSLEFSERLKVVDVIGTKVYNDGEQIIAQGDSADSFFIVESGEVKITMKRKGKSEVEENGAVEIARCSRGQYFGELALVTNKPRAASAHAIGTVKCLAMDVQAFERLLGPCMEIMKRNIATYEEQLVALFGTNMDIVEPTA
# Rtt109 HAT inh: inhibitors of C. albicans Rtt109/Vps75 HAT, primary screen, biochemical, ThioGlo CoA-SH fluorescence, plate reader; purified Rtt109/Vps75, 4 h; inhibition, % at 34.9 µM; 0.16% of 330,000 active; AID 540336, 2011;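 active means inhibition of at least 50% in every replicate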
# R2B FP artifact: fluorescence polarization artefacts, biochemical, artefact control for PKA-R2B activator project. 6% of 270 active. activation, % at 11.4 µM. FP artifact counterscreen. shares compounds with PKA-R2B act. AID 504796, 2011; in the data active means activation above about 20%;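 further: Cy5 labelled IP20 peptide probe with compound but no PKA protein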
# PKA-R2B act conf: activators of PKA-R2B holoenzyme, confirmation, biochemical, fluorescence polarization, human. shares compounds with PKA-R2B act. PKA-R2B complex, activation. activation, % at 11.4 µM. 9% of 270 active. AID 504797, 2011; in the data active means activation above about 19%
# Target sequence (P31323 whole entry, looked up): as the sequence (P31323 whole entry, looked up, other chains not shown, the tested form may be a part) above
# Numbers stand for hits; i = inactive; nt = no result given. Only some compounds are listed: those with a hit (about 0.43% of all), similar ones and a draw of the others.
SMILES,HDAC3 inhib,PKA-R1A activ,PKA-R2B act,Rtt109 HAT inh,R2B FP artifact,PKA-R2B act conf
Cc1cc(C)c(OCCn2ccnc2)c(C)c1,i,i,18,i,i,i
OCC[C@@H]1C[C@@H](O)[C@H](O)[C@@]2(Cc3ccccc3CCO2)O1,i,i,21,i,i,i
Brc1ccc(/C=N/Nc2ncnc3c2cnn3Cc2ccccc2)cc1,i,i,22,i,i,i
O=C(Cn1cnc2ccccc2c1=O)Nc1ccc(S(=O)(=O)N2CCCC2)cc1,i,i,i,i,nt,nt
COc1cc(OC)cc(-c2c(-c3cccs3)c3cc(Br)ccc3n2C)c1,i,i,20,i,i,i
COc1ccc(NC(=O)c2c(C(F)(F)F)nn(C)c2Cl)cc1,i,nt,nt,i,nt,nt
Cc1ccc(S(=O)(=O)N[C@H](C(=O)OCC(=O)NC(=O)Nc2ccc3c(c2)OCCO3)C(C)C)cc1,i,i,i,i,nt,nt
O=C(Cc1cccc(F)c1)N1CCOCC1,nt,i,i,i,nt,nt
CC(=O)NS(=O)(=O)c1ccc(N=NN2CCOCC2)cc1,i,i,23,i,i,i
CCCC(c1nnnn1CC(=O)OCC)N(Cc1cc2ccc(C)cc2[nH]c1=O)C1CCCC1 (stereo not drawn),i,i,i,i,nt,nt
O=C(NCc1ccccc1Cl)c1nnc(CS(=O)(=O)c2ccccc2)o1,i,i,i,i,nt,nt
C/C(=N/NC(=O)c1cccc(N2CCCC2=O)c1)c1ccncc1,i,i,i,i,nt,nt
Cc1nc(Nc2cccc(O)c2)c2c3c(sc2n1)CCC3,i,i,i,i,nt,nt
COCCn1c(SCC(=O)NCCc2ccccc2)nc2c([nH]c3ccccc32)c1=O,i,i,20,i,i,i
CC1=CC2=NC(=O)CC(C)(C(=O)N(CC(=O)NC(C)(C)C)C3CCCC3)N2C=C1 (stereo not drawn),i,i,22,i,i,i
O=C(OC(C(=O)NCc1ccccc1)c1ccccc1F)c1ccco1 (stereo not drawn),i,i,i,i,nt,nt
C(=C\n1nnc2ccccc21)/c1ccc[nH]1,i,i,i,i,nt,nt
COc1ccc(NS(=O)(=O)c2cc(NC(=O)c3ccccc3F)ccc2N2CCCC2)cc1,nt,i,19,i,i,i
CCOc1ccc(Oc2ccc(-c3nnc(-c4ccccc4)o3)cc2[N+](=O)[O-])cc1,i,i,21,i,i,i
Cn1nc(C(F)(F)F)c(C(=O)Nc2ccc(F)cc2)c1Cl,i,i,20,i,i,i
COc1ccc(S(=O)(=O)N[C@H](C(=O)O)C(C)C)cc1,i,i,19,i,i,i
COC(=O)N/N=C/c1cn(CCOc2ccccc2)c2ccccc12,i,i,20,i,i,i
Cc1ccc2c(CC(=O)O)coc2c1,i,i,19,i,i,i
CCN1C=C(C(=O)c2ccccc2)C(=O)CC1,nt,i,20,i,i,i
O=C(Nc1ccc(Cl)cc1)N(CCCN1CCOCC1)Cc1cccs1,i,i,i,i,nt,nt
SMILES,HDAC3 inhib,PKA-R1A activ,PKA-R2B act,Rtt109 HAT inh,R2B FP artifact,PKA-R2B act conf
COc1ccc(CC(=O)OCC(=O)NC2CCCCC2)cc1OC,i,i,18,i,i,i
COC(=O)c1ccc(Oc2nc(Nc3ccc(C)c(C)c3)nc(N(C)C)n2)cc1,nt,i,i,i,nt,nt
CC(C)(C)NC(=O)CN(C(=O)C1(C)CC(=O)N=C2C=CC=CN21)C1CCCC1 (stereo not drawn),i,i,i,i,nt,nt
S=C(Nc1ccc(Cl)cc1)N(CCCN1CCOCC1)Cc1cccs1,i,i,22,i,i,i
CCn1c(SCC(=O)Nc2ccc(F)cc2)nnc1C1CC1,i,i,i,i,nt,nt
O=C(N/N=C/c1cccnc1)c1ccc2c(c1)OCCO2,i,i,i,i,nt,nt
CCCCN1C=C(C(=O)c2ccccc2)C(=O)CC1,nt,i,i,i,nt,nt
COc1ccc(S(=O)(=O)Nc2ccc(NC(C)=O)cc2)cc1Br,i,i,22,i,i,i
CCCC(c1nnnn1CC(=O)OCC)N(Cc1cc2c(C)cc(C)cc2[nH]c1=O)C1CCCC1 (stereo not drawn),i,i,19,i,i,i
